Reference: PubChem BioAssay (EPA / NIEHS)
Records with an inconclusive call do not appear. Active and inactive are the calls of the source. Rule for the calls, unless noted: active = hit-call score of the fitted dose curve at least 0.9, where 1 is the maximum; inconclusive = response in the unintended direction; inactive = score below 0.9.

Assays:
[1] = ATG_AP_2_CIS: Attagene CIS-FACTORIAL HepG2 Assay for human Activator Protein 2 (AP-2) (AID 2282932; active = hit-call score of the fitted dose curve at least 0.9, where 1 is the maximum; inactive = score below 0.9); conditions: HepG2 AP-2 cis-reporter, Attagene transcription factor profiling; actives raise or lower the signal
Outline: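 Multiplexed mRNA reporter assay in HepG2: cis-regulated units report endogenous factor activity after 24 h treatment. Fluorescence from capillary electrophoresis of RT-PCR products gives the signal, with DMSO as baseline.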

[2] = target: Hepatocyte nuclear factor 3-beta (Homo sapiens) (UniProt Q9Y261); test: ATG_FoxA2_CIS: Attagene CIS-FACTORIAL HepG2 Assay for human Forkhead box A2 (FOXA2) (AID 2282942; active = hit-call score of the fitted dose curve at least 0.9, where 1 is the maximum; inactive = score below 0.9); conditions: HepG2 cis-reporter transcription factor activity, 24 h; actives raise or lower the signal
Outline: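 Transient MRTU transfection of HepG2 liver cells; 24 h treatment; total RNA → oligo(dT) RT → PCR → FAM primer extension → HpaI cut → CE. Bidirectional fit vs DMSO.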

[3] = ATG_M_32_CIS: Attagene CIS-FACTORIAL HepG2 Assay for M32 Transcription Factor (Internal Marker) (AID 2282949; active = hit-call score of the fitted dose curve at least 0.9, where 1 is the maximum; inactive = score below 0.9;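 note: background control marker of the multiplexed CIS panel rather than a real target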); conditions: HepG2 Attagene cis-factorial M32 reporter, mRNA; actives raise or lower the signal
Outline: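 Following 24 h chemical exposure of HepG2 cells transiently expressing cis-promoter reporter constructs, reporter transcript levels were determined by RT-PCR with fluorescent labelling and capillary electrophoresis, then fitted bidirectionally against DMSO.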

[4] = ATG_PBREM_CIS: Attagene CIS-FACTORIAL HepG2 Assay for human Phenobarbital-responsive Enhancer Module (PBREM) (AID 2282955; active = hit-call score of the fitted dose curve at least 0.9, where 1 is the maximum; inactive = score below 0.9); conditions: HepG2 PBREM cis-reporter, Attagene multiplexed transcription; actives raise or lower the signal
Outline: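 Endogenous transcription factors in human liver HepG2 cells drive a PBREM cis-element reporter, whose transcript level after 24 h treatment is quantified by RT-PCR with capillary electrophoresis; activity fitted in both directions against DMSO.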

[5] = ATG_GAL4_TRANS: Attagene TRANS-FACTORIAL HepG2 Assay for GAL4 (Internal Marker) (AID 2282976); conditions: HepG2 Attagene TRANS GAL4 internal marker reporter
Outline: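 In transfected human HepG2 liver cells dosed 24 h, GAL4 reporter mRNA serves as a baseline marker. Detection by RT-PCR with fluorescent capillary electrophoresis, activity fitted upward relative to DMSO.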

[6] = target: Oxysterols receptor LXR-beta (Homo sapiens) (UniProt P55055); test: ATG_LXRb_TRANS: Attagene TRANS-FACTORIAL HepG2 Assay for human Liver X Receptor beta (LXRb) (AID 2282981); conditions: HepG2 Attagene TRANS GAL4-LXRb reporter, mRNA
Outline: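 Gain-of-signal mRNA reporter endpoint, DMSO as negative control. Transiently transfected HepG2 cells carrying the NR-Gal4 chimera and GAL4-UAS reporter units were treated 24 h; transcripts quantified by RT-PCR and capillary electrophoresis fluorescence.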

[7] = ATG_NF_kB_CIS: Attagene CIS-FACTORIAL HepG2 Assay for human Nuclear Factor Kappa B (NF-kB) (AID 2282991; active = hit-call score of the fitted dose curve at least 0.9, where 1 is the maximum; inactive = score below 0.9); conditions: HepG2 Attagene cis-factorial NF-kB reporter mRNA; actives raise or lower the signal
Outline: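 Transient MRTU transfection of human HepG2 liver cells → 24 h chemical exposure → total RNA, oligo(dT) RT → PCR, 6-FAM primer extension, HpaI digest 2 h 37 C → CE fragment analysis. Bidirectional fitting, DMSO negative control.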

[8] = ATG_NRF2_ARE_CIS: Attagene CIS-FACTORIAL HepG2 Assay for human Nuclear Factor Erythroid 2 Related Factor 2 (NFR2) response to Antioxidant Response Elements (ARE) (AID 2282992; active = hit-call score of the fitted dose curve at least 0.9, where 1 is the maximum; inactive = score below 0.9;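 for AC50: reporter mRNA level measured by RT-PCR and capillary electrophoresis fluorescence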); conditions: HepG2 Attagene ARE/NRF2 reporter, transcription factor activity; actives raise or lower the signal
Outline: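 Multiplexed reporter mRNA profiling in HepG2 after a 24 h chemical exposure. Curves fitted in both directions relative to DMSO negative control.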

[9] = target: Peroxisome proliferator-activated receptor gamma (Homo sapiens) (UniProt P37231); test: ATG_PPARg_TRANS: Attagene TRANS-FACTORIAL HepG2 Assay for human Peroxisome Proliferator-activated Receptor-gamma (PPARg) (AID 2283007)
Outline: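 Transient transfection of HepG2 with GAL4-UAS-driven reporter units; chemical dosing 24 h; total RNA → oligo(dT) RT → PCR with reporter primers → 6-FAM primer extension → HpaI digest 2 h 37 C → capillary electrophoresis. Positive direction vs DMSO.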

[10] = target: Retinoic acid receptor RXR-alpha (Homo sapiens) (UniProt P19793); test: ATG_RXRa_TRANS: Attagene TRANS-FACTORIAL HepG2 Assay for human Retinoid X Receptor alpha (RXRa) (AID 2283012)
Outline: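 Cells (HepG2) carried transiently transfected GAL4-responsive reporter units. Following a 24 h chemical incubation, reporter mRNA induction was read via RT-PCR fragment analysis; DMSO served as negative control and baseline.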

[11] = ATG_XTT_Cytotoxicity: Cytotoxicity Assessment in the Attagene TRANS-FACTORIAL HepG2 Assay (AID 2283584)
Outline: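 Viability endpoint from XTT after 24 h chemical exposure of reporter-transfected human HepG2 liver cells; signal loss fitted relative to DMSO negative control.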

[12] = ACEA_ER_AUC_viability: ACEA Biosciences xCELLigence Real-Time Cell Analysis on Estrogen Receptor Agonism for Viability (AID 2283782);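 note: continuous compound exposure with impedance area under curve over 80 h; hit means loss of impedance signal meaning reduced cell growth or viability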
Outline: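 T47D cells preconditioned in phenol red-free RPMI with charcoal-stripped FBS, then dosed with 8-point 1:4 series from 100 uM (up to 0.5% DMSO). Impedance monitored up to ~80 h; area-under-curve loss versus DMSO taken as viability.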

[13] = CCTE_Harrill_HTTr_Apoptosis_MCF7: CCTE's 6-hour Apoptosis Assessment for the High-Throughput Transcriptomics (HTTr) Platform, in MCF-7 cells cultured in DMEM + 10% fetal bovine serum, Harrill Lab (AID 2284011; active = hit-call score of the fitted dose curve at least 0.9, where 1 is the maximum; inactive = score below 0.9)
Outline: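 High-content imaging of CellEvent Caspase 3/7 Green signal follows a six-hour exposure, with eight concentrations per chemical. MCF-7 cells grown in DMEM plus 10% fetal bovine serum; activity fitted in both directions against DMSO.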

[14] = ATG_PPRE_CIS: Attagene CIS-FACTORIAL HepG2 Assay for human Peroxisome Proliferator-activated Response Element (PPRE) (AID 2282958; active = hit-call score of the fitted dose curve at least 0.9, where 1 is the maximum; inactive = score below 0.9); conditions: HepG2 PPRE cis-element reporter, Attagene transcription factor profiling; actives raise or lower the signal
Outline: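 HepG2, transient MRTU transfection (cis promoter elements, endogenous TFs). 24 h dosing. RNA → oligo(dT) RT → PCR → 6-FAM primer extension → HpaI digest → CE. Bidirectional fit vs DMSO.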

[15] = target: Cellular tumor antigen p53 (Homo sapiens) (UniProt P04637); test: ATG_p53_CIS: Attagene CIS-FACTORIAL HepG2 Assay for human p53 Transcription Factor (AID 2282994; active = hit-call score of the fitted dose curve at least 0.9, where 1 is the maximum; inactive = score below 0.9); conditions: HepG2 p53 cis-element reporter, Attagene mRNA; actives raise or lower the signal
Outline: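 Multiplexed reporter mRNA assay in human HepG2 liver cells; cis-regulated units report endogenous factor activity. Values come from bidirectional curve fitting against DMSO negative control after 24 h treatment.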

[16] = target: human Peroxisome Proliferator-activated Receptor alpha (PPARa), PPARA (gene 5465) (UniProt Q07869); test: ATG_PPARa_TRANS: Attagene TRANS-FACTORIAL HepG2 Assay for human Peroxisome Proliferator-activated Receptor alpha (PPARa) (AID 2283001)
Outline: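 Measures transcriptional activity of an exogenous chimeric PPARa-Gal4 protein in transiently transfected HepG2 cells after 24 h dosing. Reporter mRNA quantified via RT-PCR and capillary electrophoresis; DMSO served as negative control.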

[17] = target: Nuclear receptor subfamily 1 group I member 2 (Homo sapiens) (UniProt O75469); test: ATG_PXR_TRANS: Attagene TRANS-FACTORIAL HepG2 Assay for human Pregnane X Receptor (PXR) (AID 2283008)
Outline: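 Measures mRNA induction of a GAL4-UAS-driven reporter in human HepG2 cells transiently expressing PXR fused to Gal4, following 24 h treatment. DMSO served as negative control and baseline.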

[18] = target: Cellular tumor antigen p53 (Homo sapiens) (UniProt P04637); test: TOX21_p53_BLA_p2_ratio: Tox21 HCT-116 p53 Agonism Beta-lactamase Assay, Ratio, Phase 2 (AID 2283592)
Outline: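 Gain-of-signal p53 agonism was scored from the beta-lactamase FRET ratio (460/530 nm, 405 nm excitation) in HCT116 cells treated 16 h at 37C, 5% CO2, with DMSO serving as negative control and baseline.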

[19] = target: Cellular tumor antigen p53 (Homo sapiens) (UniProt P04637); test: TOX21_p53_BLA_p5_ratio: Tox21 HCT-116 p53 Agonism Beta-lactamase Assay, Ratio, Phase 5 (AID 2283599)
Outline: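 HCT-116 p53-bla cells (4000/well) plated 5 h, dosed with compound (217-fold DMSO dilution) for 16 h at 37 C; CCF4-AM substrate 2 h at room temperature. Activity is the 460/530 nm emission ratio (405 nm excitation), fitted in gain-of-signal direction versus DMSO.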

Measured: AC50

Sequence of Peroxisome proliferator-activated receptor gamma (Homo sapiens) (P37231 whole entry, looked up, the tested form may be a part): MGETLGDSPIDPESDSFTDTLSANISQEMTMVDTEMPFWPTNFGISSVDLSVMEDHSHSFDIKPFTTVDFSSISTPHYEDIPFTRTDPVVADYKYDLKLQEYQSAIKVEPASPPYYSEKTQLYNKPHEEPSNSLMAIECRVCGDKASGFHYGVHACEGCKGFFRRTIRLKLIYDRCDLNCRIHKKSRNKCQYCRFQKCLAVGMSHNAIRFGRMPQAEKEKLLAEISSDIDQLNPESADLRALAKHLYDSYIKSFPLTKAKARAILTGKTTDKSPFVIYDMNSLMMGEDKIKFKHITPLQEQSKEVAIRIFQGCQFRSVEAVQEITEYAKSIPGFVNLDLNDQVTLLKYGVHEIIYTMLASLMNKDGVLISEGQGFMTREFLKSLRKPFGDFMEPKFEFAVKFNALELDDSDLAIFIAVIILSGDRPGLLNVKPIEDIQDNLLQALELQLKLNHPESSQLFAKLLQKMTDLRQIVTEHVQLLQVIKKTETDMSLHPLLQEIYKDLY
Sequence of Nuclear receptor subfamily 1 group I member 2 (Homo sapiens) (O75469 whole entry, looked up, the tested form may be a part): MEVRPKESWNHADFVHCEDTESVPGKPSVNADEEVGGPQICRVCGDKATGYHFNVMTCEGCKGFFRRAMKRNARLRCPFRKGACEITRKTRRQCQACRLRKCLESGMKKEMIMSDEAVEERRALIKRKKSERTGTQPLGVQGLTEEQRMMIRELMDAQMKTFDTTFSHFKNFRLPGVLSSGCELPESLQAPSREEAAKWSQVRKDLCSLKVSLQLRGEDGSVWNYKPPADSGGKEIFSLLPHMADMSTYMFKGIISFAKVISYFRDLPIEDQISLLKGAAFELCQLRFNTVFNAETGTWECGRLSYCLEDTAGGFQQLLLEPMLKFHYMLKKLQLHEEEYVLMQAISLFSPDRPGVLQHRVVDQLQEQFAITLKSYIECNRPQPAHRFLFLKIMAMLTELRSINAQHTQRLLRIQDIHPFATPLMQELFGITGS
Sequence of Hepatocyte nuclear factor 3-beta (Homo sapiens) (Q9Y261 whole entry, looked up): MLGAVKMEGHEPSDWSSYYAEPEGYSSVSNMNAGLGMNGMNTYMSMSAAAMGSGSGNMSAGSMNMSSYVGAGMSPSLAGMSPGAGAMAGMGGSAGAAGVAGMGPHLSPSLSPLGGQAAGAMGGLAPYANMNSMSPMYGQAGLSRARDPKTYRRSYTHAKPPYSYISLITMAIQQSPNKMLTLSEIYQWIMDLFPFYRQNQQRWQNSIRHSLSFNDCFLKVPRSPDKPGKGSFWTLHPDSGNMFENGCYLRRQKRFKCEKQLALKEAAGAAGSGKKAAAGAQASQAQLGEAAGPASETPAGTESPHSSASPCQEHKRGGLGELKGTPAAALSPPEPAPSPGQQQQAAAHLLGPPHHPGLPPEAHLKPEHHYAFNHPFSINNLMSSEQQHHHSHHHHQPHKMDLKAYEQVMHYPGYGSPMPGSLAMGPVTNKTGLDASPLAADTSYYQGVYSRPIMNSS
Sequence of human Peroxisome Proliferator-activated Receptor alpha (PPARa), PPARA (gene 5465) (Q07869 whole entry, looked up, the tested form may be a part): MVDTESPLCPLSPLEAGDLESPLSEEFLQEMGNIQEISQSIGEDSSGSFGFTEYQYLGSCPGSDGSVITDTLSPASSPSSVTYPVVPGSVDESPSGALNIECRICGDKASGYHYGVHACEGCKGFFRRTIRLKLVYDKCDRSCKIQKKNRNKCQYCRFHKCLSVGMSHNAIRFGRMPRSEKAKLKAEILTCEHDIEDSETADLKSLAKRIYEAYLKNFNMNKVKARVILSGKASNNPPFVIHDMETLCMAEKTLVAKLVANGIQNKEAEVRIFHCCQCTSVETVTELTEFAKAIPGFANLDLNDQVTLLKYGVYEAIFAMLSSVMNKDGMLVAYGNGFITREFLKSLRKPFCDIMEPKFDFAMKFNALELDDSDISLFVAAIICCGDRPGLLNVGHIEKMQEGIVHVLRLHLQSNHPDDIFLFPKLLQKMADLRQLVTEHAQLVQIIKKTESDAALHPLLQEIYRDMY
Sequence of Retinoic acid receptor RXR-alpha (Homo sapiens) (P19793 whole entry, looked up, the tested form may be a part): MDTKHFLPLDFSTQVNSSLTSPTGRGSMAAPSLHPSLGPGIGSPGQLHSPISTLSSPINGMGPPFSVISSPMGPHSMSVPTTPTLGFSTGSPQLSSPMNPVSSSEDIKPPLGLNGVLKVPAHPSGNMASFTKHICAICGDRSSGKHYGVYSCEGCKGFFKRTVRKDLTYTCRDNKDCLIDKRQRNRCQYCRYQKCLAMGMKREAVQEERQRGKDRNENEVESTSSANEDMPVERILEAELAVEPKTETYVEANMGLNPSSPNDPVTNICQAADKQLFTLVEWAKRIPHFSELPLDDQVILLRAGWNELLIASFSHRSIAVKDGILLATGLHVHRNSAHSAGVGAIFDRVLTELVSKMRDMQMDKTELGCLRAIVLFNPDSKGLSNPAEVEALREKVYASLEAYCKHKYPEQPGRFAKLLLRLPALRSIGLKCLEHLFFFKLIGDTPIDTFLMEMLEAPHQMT
Sequence of Oxysterols receptor LXR-beta (Homo sapiens) (P55055 whole entry, looked up, the tested form may be a part): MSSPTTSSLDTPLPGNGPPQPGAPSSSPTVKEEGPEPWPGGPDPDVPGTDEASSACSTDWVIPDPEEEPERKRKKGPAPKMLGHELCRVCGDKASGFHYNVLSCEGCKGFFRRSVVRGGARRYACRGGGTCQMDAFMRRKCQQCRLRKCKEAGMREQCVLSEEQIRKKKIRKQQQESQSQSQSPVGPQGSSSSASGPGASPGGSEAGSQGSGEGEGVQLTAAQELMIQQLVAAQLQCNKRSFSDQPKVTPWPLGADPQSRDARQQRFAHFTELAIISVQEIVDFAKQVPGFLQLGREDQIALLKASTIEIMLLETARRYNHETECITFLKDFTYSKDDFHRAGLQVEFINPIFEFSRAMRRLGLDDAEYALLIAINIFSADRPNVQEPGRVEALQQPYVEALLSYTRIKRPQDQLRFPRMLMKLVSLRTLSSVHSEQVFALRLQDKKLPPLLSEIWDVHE
Sequence of Cellular tumor antigen p53 (Homo sapiens) (P04637 whole entry, looked up): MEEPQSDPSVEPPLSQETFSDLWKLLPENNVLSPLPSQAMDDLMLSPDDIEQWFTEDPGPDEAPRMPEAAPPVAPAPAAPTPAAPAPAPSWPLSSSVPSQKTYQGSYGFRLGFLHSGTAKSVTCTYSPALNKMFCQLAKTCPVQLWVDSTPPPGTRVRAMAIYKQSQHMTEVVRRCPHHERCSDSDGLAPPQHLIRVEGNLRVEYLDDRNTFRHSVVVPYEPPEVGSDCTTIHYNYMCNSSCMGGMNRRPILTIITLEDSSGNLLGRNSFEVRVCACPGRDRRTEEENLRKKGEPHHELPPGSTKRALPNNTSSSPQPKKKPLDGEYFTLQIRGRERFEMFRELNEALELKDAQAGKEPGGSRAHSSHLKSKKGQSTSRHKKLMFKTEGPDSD

O=C=Nc1ccccc1
not listed: [14] | [15] | [16] | [17] | [18] | [19]
inactive: all other assays above

C=CC(=O)OCCCCOC(=O)C=C
active: [7] 35.3 µM | [8] 24.6 µM | [15] 163 µM | [9] 2.14 µM | [18] 49.6 µM | [12] 24.2 µM
not listed: [5] | [13]
inactive: all other assays above

O=C(CCN1CC1)OCC(CO)(COC(=O)CCN1CC1)COC(=O)CCN1CC1
active: [12] 63.1 µM
not listed: [3] | [6] | [13] | [14] | [16] | [17]
inactive: all other assays above

O=C1C=CC(=O)C=C1
active: [8] 57.4 µM | [12] 73.5 µM
not listed: [2] | [5] | [14]
inactive: all other assays above

O=[N+]([O-])O
inactive: [1] | [2] | [5] | [8] | [9] | [11] | [12] | [13]

C[N+](=O)[O-]
inactive: [1] | [2] | [14] | [5] | [6] | [7] | [15] | [16] | [9] | [10]

CN(C)N
not listed: [2] | [4] | [7] | [9] | [17] | [18]
inactive: all other assays above

CNC(=O)Oc1cc(C)c(SC)c(C)c1
active: [14] 36.4 µM | [17] 13.3 µM
inactive: [2] | [4] | [6] | [7] | [8] | [15] | [16] | [10] | [13]

Nc1ccc([N+](=O)[O-])cc1N
active: [12] 50 µM
not listed: [4] | [7] | [8] | [13] | [16]
inactive: all other assays above

Cc1ccc(OP(=O)(Oc2ccc(C)cc2)Oc2ccc(C)cc2)cc1 (tested in a mixture with another compound)
active: [9] 1.85 µM | [17] 0.596 µM
not listed: [4] | [5] | [6] | [7] | [16]
inactive: all other assays above
